Molecules are shown by their SMILES. Where a name gives a salt, the structure may show the parent alone. ± gives the standard deviation or the standard deviation of the averaged measurements.

Among the data in the supplement of paper PMC7366291 are glomerular separation and glomerular width values, retold here.

The subject of one test is Danio rerio Tg(wt1b:EGFP) embryo, pronephros. Briefly: glomerular separation, fold change vs DMSO control; higher = glomeruli further apart (abnormal). The settings on record: 25 µM; exposure: 24-48 hpf. An outline of the steps:
(§1)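 Features are reported as fold changes against the mean of same-day DMSO-treated embryos. Before that, values more than 2 SD away from the feature mean were excluded. The embryos, dechorionated Tg(wt1b:EGFP) zebrafish, had been exposed from 24 to 48 hpf at 28.5°C to 25 μM compound in 0.5% DMSO in HEPES-buffered E3 with 0.003% PTU, and distances and angles came from 16 manually set points on maximum projections of dorsal pronephros images in Fiji.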
Take `CN(C)CCC=C1c2ccccc2C=Cc2ccccc21` [Cyclobenzaprine hydrochloride]: the glomerular separation came to 1.02 ± 0.31.

Turning to `CC(NCCC(c1ccccc1)c1ccccc1)c1ccccc1` (stereo not drawn) [Fendiline hydrochloride], the glomerular separation was 1.17 ± 0.28.

On to `c1ccc2c(c1)CCCC2C1=NCCN1` (stereo not drawn) [Tetrahydrozoline hydrochloride], for which the glomerular separation stood at 0.793 ± 0.31.

`C=CC(N)CCC(=O)O` (stereo not drawn) [Vigabatrin hydrochloride] registered a glomerular separation of 0.956 ± 0.33.

In turn, `O=c1n(CCCN2CCN(c3cccc(Cl)c3)CC2)nc2ccccn12` [Trazodone hydrochloride] gave a glomerular separation of 1.2 ± 0.34.

`CCOC(=O)C(C)(C)Oc1ccc(Cl)cc1` [Clofibrate] returned a glomerular separation of 2.62 ± 1.7.

The compound `CCC(NC(C)C)C(O)c1ccc(O)c(O)c1` (stereo not drawn) [Isoetharine mesylate salt] gave a glomerular separation of 1.01 ± 0.56.

As for `CN1CCC(=C2c3ccccc3CCc3cccnc32)CC1` [Azatadine maleate], the glomerular separation is 1.11 ± 0.32.

On to `COc1ccccc1OCC(O)CO` (stereo not drawn) [Guaifenesin], for which the glomerular separation amounted to 1.21 ± 0.52.

`CCOC(=O)n1ccn(C)c1=S` [Carbimazole] came in with a glomerular separation of 1.35 ± 0.58.

`CC(=O)OCC(=O)[C@@]1(O)CC[C@H]2[C@@H]3CCC4=CC(=O)CC[C@]4(C)[C@H]3[C@@H](O)C[C@@]21C` [Cortisol acetate]: the glomerular separation amounted to 1.43 ± 0.59.

The compound `COc1cc(NS(=O)(=O)c2ccc(N)cc2)nc(OC)n1` [Sulfadimethoxine] came in with a glomerular separation of 1.02 ± 0.48.

As for `CCN1CCN(C(=O)N[C@@H](C(=O)N[C@@H]2C(=O)N3[C@@H]2SC(C)(C)[C@@H]3C(=O)O)c2ccccc2)C(=O)C1=O` [Piperacillin sodium salt], the glomerular separation stood at 1.07 ± 0.47.

Consider `COc1ccc([C@@H]2CC(=O)c3c(O)cc(O[C@@H]4O[C@H](CO[C@@H]5O[C@@H](C)[C@H](O)[C@@H](O)[C@H]5O)[C@@H](O)[C@H](O)[C@H]4O)cc3O2)cc1O` [Hesperidin], for which the glomerular separation came to 0.827 ± 0.15.

For the compound `CN1CCCN=C1/C=C/c1cccs1` [Pyrantel tartrate], the glomerular separation came to 0.9 ± 0.18.

`C#C[C@]1(O)CC[C@H]2[C@@H]3[C@H](C)CC4=C(CCC(=O)C4)[C@H]3CC[C@@]21C` [Tibolone] returned a glomerular separation of 0.915 ± 0.4.

Take `Nc1ccc(C(=O)NCC(=O)O)cc1` [Aminohippuric acid]: the glomerular separation was 0.88 ± 0.41.

As to `COc1ccc2[nH]cc(CCNC(C)=O)c2c1` [Melatonin], the glomerular separation is 0.974 ± 0.26.

Take `CN1[C@@H]2CC[C@H]1C[C@@H](OC(c1ccccc1)c1ccccc1)C2` [Benztropine mesylate]: the glomerular separation came to 0.821 ± 0.18.

Compound `C=CC1=C(C(=O)O)N2C(=O)[C@@H](NC(=O)/C(=N\OCC(=O)O)c3csc(N)n3)[C@H]2SC1` [Cefixime] displayed a glomerular separation of 1.32 ± 0.59.

Consider `COc1cccc2c1C(=O)c1c(O)c3c(c(O)c1C2=O)C[C@@](O)(C(=O)CO)C[C@@H]3O[C@H]1C[C@H](N)[C@@H](O)[C@H](C)O1` [Epirubicin hydrochloride], for which the glomerular separation is 1.93 ± 0.41.

In the case of `CC(=O)[C@H]1CC[C@H]2[C@@H]3CC=C4C[C@@H](O)CC[C@]4(C)[C@H]3CC[C@]12C` [Pregnenolone], the glomerular separation amounted to 1.31 ± 0.74.

In the case of `CC(C)(S)C(N)C(=O)O` (racemic) [D,L-Penicillamine], the glomerular separation amounted to 1.31 ± 0.71.

In the case of `O=C(CCCN1CCN(c2ccccn2)CC1)c1ccc(F)cc1` [Azaperone], the glomerular separation is 1.11 ± 0.43.

For the compound `Clc1cccc(Cl)c1NC1=NCCN1` [Clonidine hydrochloride], the glomerular separation was found to be 0.954 ± 0.35.

The compound `NC(=O)NC1NC(=O)NC1=O` (stereo not drawn) [Allantoin] gave a glomerular separation of 0.881 ± 0.25.

Take `Nc1nc(=O)[nH]cc1F` [Flucytosine]: the glomerular separation is 0.784 ± 0.38.

`O=c1[nH]cnc2c1ncn2[C@H]1CC[C@@H](CO)O1` [Didanosine]: the glomerular separation is 1.24 ± 0.56.

Consider `Cc1ncc(C[n+]2csc(CCO)c2C)c(N)n1` [Thiamine hydrochloride], for which the glomerular separation amounted to 0.951 ± 0.4.

Take `CCOC(=O)[C@@](C)(N)Cc1ccc(O)c(O)c1` [Methyldopate hydrochloride]: the glomerular separation is 1.28 ± 0.62.

As to `CCN(CCCCOC(=O)c1ccc(OC)c(OC)c1)C(C)Cc1ccc(OC)cc1` (stereo not drawn) [Mebeverine hydrochloride], the glomerular separation came out at 0.925 ± 0.3.

In the case of `CC(=O)NCCCS(=O)(=O)O` [Acamprosate calcium], the glomerular separation was determined as 1.02 ± 0.41.

The compound `Nc1c2ccccc2nc2ccccc12` [Aminacrine] showed a glomerular separation of 0.947 ± 0.57.

As to `Cc1ncc(CO)c(CO)c1O` [Pyridoxine hydrochloride], the glomerular separation is 0.838 ± 0.25.

Compound `CCCCCN(C)CCC(O)(P(=O)(O)O)P(=O)(O)O` [Ibandronate sodium] showed a glomerular separation of 0.837 ± 0.21.

Turning to `Cc1cc(=O)n(-c2ccccc2)n1C` [Antipyrine], the glomerular separation came out at 1 ± 0.28.

`C[C@@H]1NC(=O)NC1=O` [Methylhydantoin-5-(L)] gave a glomerular separation of 0.772 ± 0.24.

`Cc1c(C)c2c(c(C)c1O)CCC(C)(C(=O)O)O2` (stereo not drawn) [Trolox]: the glomerular separation is 0.733 ± 0.23.

Take `CCCCOC(=O)c1ccc(N)cc1` [Butamben]: the glomerular separation turned out to be 1.07 ± 0.41.

The test system is the same in the next test. In words: glomerular width (mean of left and right), fold change vs DMSO control; higher = wider glomerulus. The settings on record: 25 µM; exposure: 24-48 hpf. An outline of the steps: as §1
`CN(C)CCC=C1c2ccccc2C=Cc2ccccc21` [Cyclobenzaprine hydrochloride] returned a glomerular width of 0.977 ± 0.043.

For the compound `CC(NCCC(c1ccccc1)c1ccccc1)c1ccccc1` (stereo not drawn) [Fendiline hydrochloride], the glomerular width stood at 0.995 ± 0.018.

For `c1ccc2c(c1)CCCC2C1=NCCN1` (stereo not drawn) [Tetrahydrozoline hydrochloride], the glomerular width came out at 1.06 ± 0.027.

`C=CC(N)CCC(=O)O` (stereo not drawn) [Vigabatrin hydrochloride] came in with a glomerular width of 1.129 ± 0.0097.

In turn, `O=c1n(CCCN2CCN(c3cccc(Cl)c3)CC2)nc2ccccn12` [Trazodone hydrochloride] gave a glomerular width of 0.97 ± 0.015.

As to `CCOC(=O)C(C)(C)Oc1ccc(Cl)cc1` [Clofibrate], the glomerular width amounted to 0.608 ± 0.044.

With `CCC(NC(C)C)C(O)c1ccc(O)c(O)c1` (stereo not drawn) [Isoetharine mesylate salt], the glomerular width is 1.074 ± 0.0074.

Consider `CN1CCC(=C2c3ccccc3CCc3cccnc32)CC1` [Azatadine maleate], for which the glomerular width was found to be 0.9513 ± 0.00027.

Regarding `COc1ccccc1OCC(O)CO` (stereo not drawn) [Guaifenesin], the glomerular width came out at 0.929 ± 0.12.

`CCOC(=O)n1ccn(C)c1=S` [Carbimazole] returned a glomerular width of 0.997 ± 0.029.

`CC(=O)OCC(=O)[C@@]1(O)CC[C@H]2[C@@H]3CCC4=CC(=O)CC[C@]4(C)[C@H]3[C@@H](O)C[C@@]21C` [Cortisol acetate] displayed a glomerular width of 1.29 ± 0.049.

Consider `COc1cc(NS(=O)(=O)c2ccc(N)cc2)nc(OC)n1` [Sulfadimethoxine], for which the glomerular width was found to be 1.04 ± 0.014.

`CCN1CCN(C(=O)N[C@@H](C(=O)N[C@@H]2C(=O)N3[C@@H]2SC(C)(C)[C@@H]3C(=O)O)c2ccccc2)C(=O)C1=O` [Piperacillin sodium salt] came in with a glomerular width of 0.991 ± 0.063.

Consider `COc1ccc([C@@H]2CC(=O)c3c(O)cc(O[C@@H]4O[C@H](CO[C@@H]5O[C@@H](C)[C@H](O)[C@@H](O)[C@H]5O)[C@@H](O)[C@H](O)[C@H]4O)cc3O2)cc1O` [Hesperidin], for which the glomerular width worked out at 0.938 ± 0.045.

In the case of `CN1CCCN=C1/C=C/c1cccs1` [Pyrantel tartrate], the glomerular width was 0.937 ± 0.024.

Consider `C#C[C@]1(O)CC[C@H]2[C@@H]3[C@H](C)CC4=C(CCC(=O)C4)[C@H]3CC[C@@]21C` [Tibolone], for which the glomerular width was 0.908 ± 0.019.

`Nc1ccc(C(=O)NCC(=O)O)cc1` [Aminohippuric acid] had a glomerular width of 0.993 ± 0.03.

Consider `COc1ccc2[nH]cc(CCNC(C)=O)c2c1` [Melatonin], for which the glomerular width is 0.989 ± 0.026.

Compound `CN1[C@@H]2CC[C@H]1C[C@@H](OC(c1ccccc1)c1ccccc1)C2` [Benztropine mesylate] displayed a glomerular width of 1 ± 0.025.

As for `C=CC1=C(C(=O)O)N2C(=O)[C@@H](NC(=O)/C(=N\OCC(=O)O)c3csc(N)n3)[C@H]2SC1` [Cefixime], the glomerular width came to 1 ± 0.014.

`COc1cccc2c1C(=O)c1c(O)c3c(c(O)c1C2=O)C[C@@](O)(C(=O)CO)C[C@@H]3O[C@H]1C[C@H](N)[C@@H](O)[C@H](C)O1` [Epirubicin hydrochloride] yielded a glomerular width of 1.07 ± 0.031.

With `CC(=O)[C@H]1CC[C@H]2[C@@H]3CC=C4C[C@@H](O)CC[C@]4(C)[C@H]3CC[C@]12C` [Pregnenolone], the glomerular width came out at 1.14 ± 0.018.

`CC(C)(S)C(N)C(=O)O` (racemic) [D,L-Penicillamine] yielded a glomerular width of 1.03 ± 0.015.

`O=C(CCCN1CCN(c2ccccn2)CC1)c1ccc(F)cc1` [Azaperone] displayed a glomerular width of 0.925 ± 0.039.

As to `Clc1cccc(Cl)c1NC1=NCCN1` [Clonidine hydrochloride], the glomerular width came to 1.001 ± 0.0053.

As for `NC(=O)NC1NC(=O)NC1=O` (stereo not drawn) [Allantoin], the glomerular width amounted to 0.9104 ± 0.001.

`Nc1nc(=O)[nH]cc1F` [Flucytosine]: the glomerular width is 1.0052 ± 0.0006.

Take `O=c1[nH]cnc2c1ncn2[C@H]1CC[C@@H](CO)O1` [Didanosine]: the glomerular width worked out at 1.06 ± 0.052.

The compound `Cc1ncc(C[n+]2csc(CCO)c2C)c(N)n1` [Thiamine hydrochloride] came in with a glomerular width of 1.1 ± 0.036.

The compound `CCOC(=O)[C@@](C)(N)Cc1ccc(O)c(O)c1` [Methyldopate hydrochloride] gave a glomerular width of 0.9116 ± 0.0027.

`CCN(CCCCOC(=O)c1ccc(OC)c(OC)c1)C(C)Cc1ccc(OC)cc1` (stereo not drawn) [Mebeverine hydrochloride] registered a glomerular width of 0.986 ± 0.044.

On to `CC(=O)NCCCS(=O)(=O)O` [Acamprosate calcium], for which the glomerular width worked out at 1.02 ± 0.022.

The compound `Nc1c2ccccc2nc2ccccc12` [Aminacrine] gave a glomerular width of 1.01 ± 0.055.

For the compound `Cc1ncc(CO)c(CO)c1O` [Pyridoxine hydrochloride], the glomerular width is 1.04 ± 0.019.

For `CCCCCN(C)CCC(O)(P(=O)(O)O)P(=O)(O)O` [Ibandronate sodium], the glomerular width turned out to be 1.06 ± 0.025.

In turn, `Cc1cc(=O)n(-c2ccccc2)n1C` [Antipyrine] registered a glomerular width of 0.98 ± 0.024.

`C[C@@H]1NC(=O)NC1=O` [Methylhydantoin-5-(L)] gave a glomerular width of 0.967 ± 0.048.

`Cc1c(C)c2c(c(C)c1O)CCC(C)(C(=O)O)O2` (stereo not drawn) [Trolox] had a glomerular width of 0.963 ± 0.058.

Turning to `CCCCOC(=O)c1ccc(N)cc1` [Butamben], the glomerular width worked out at 1.04 ± 0.12.
